Laboratory results published in PubChem BioAssay (NCATS).
Several values for one entry are separate records, joined by “and”; a condition that tells them apart may be missing. Equal entries are not always repeated. Records with an inconclusive call do not appear. Activity calls are given as the source filed them. Unless noted, calls come from the whole dose curve; as a rule, active = well fitted curve in the direction sought with a large enough effect; inconclusive = small, poorly fitted or top-dose-only effect, or another doubt; inactive = no such curve, though single readings can be large; an effect the other way counts as inactive or inconclusive.

Assays:
[1] = qHTS assay for environmental chemicals that activate the Aryl hydrocarbon Receptor (AhR) signaling pathway (AID 651777); conditions: 1A2-DRE human hepatoma cells, luciferase, 24 h; activation: active compounds read high; note: nearly all actives have a fitted effect of over 15% in size; note: potency is the fitted concentration of half-maximal effect; for activation: % of control where 0% means no effect
In short: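 Luminescence (One-Glo, 30 min, room temperature) reports AhR-driven luciferase in stably transfected human hepatoma cells bearing DRE and CYP1A2 promoter. Cells (1,200/well) were treated with compound for 24 hr at 37 C in qHTS format.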

[2] = target: Peroxisome proliferator-activated receptor alpha (Homo sapiens) (UniProt Q07869); test: qHTS assay for small molecule agonists of the peroxisome proliferator-activated receptor alpha (PPARalpha) signaling pathway (AID 651778); conditions: PathHunter PPARalpha complementation, chemiluminescence, 6 h; max response: active compounds read high; note: potency is the fitted concentration of half-maximal effect; for max response: % of control where 0% means no effect
Sequence of Peroxisome proliferator-activated receptor alpha (Homo sapiens) (Q07869 whole entry, looked up): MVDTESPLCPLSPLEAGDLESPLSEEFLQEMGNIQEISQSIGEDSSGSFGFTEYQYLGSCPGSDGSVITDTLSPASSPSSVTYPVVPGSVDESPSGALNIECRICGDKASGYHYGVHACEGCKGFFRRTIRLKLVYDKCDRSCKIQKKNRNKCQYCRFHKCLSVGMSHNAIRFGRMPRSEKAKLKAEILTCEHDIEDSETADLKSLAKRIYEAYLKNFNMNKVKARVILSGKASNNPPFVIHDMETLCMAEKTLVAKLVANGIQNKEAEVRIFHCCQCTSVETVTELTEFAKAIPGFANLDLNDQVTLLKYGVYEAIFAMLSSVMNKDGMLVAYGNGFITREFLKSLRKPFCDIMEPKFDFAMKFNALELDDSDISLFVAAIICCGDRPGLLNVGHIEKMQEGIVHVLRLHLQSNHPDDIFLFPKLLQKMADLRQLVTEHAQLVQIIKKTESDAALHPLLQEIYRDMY
In short: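 Cells plated at 2,000/well and held overnight at 37 C, 5% CO2, then compound added by pin tool for 6 hr; after PathHunter detection reagent and 60 min at room temperature, chemiluminescence from enzyme complementation was read.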

[3] = qHTS assay for small molecule agonists of the antioxidant response element (ARE) signaling pathway measured by Nrf2-dependant transcriptional activity - cell viability counter screen (AID 720653; active = well fitted curve in the direction sought with a large enough effect in the repeat runs; an effect the other way counts as inactive or inconclusive; note: % is set by controls: 0 for no effect and ±100 for the full control effect); conditions: ARE-bla HepG2 viability, CellTiter-Glo ATP luminescence, 16 h; active compounds read low
In short: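 ARE-bla HepG2 cells (2,000/well) rested 5 hrs at 37C/5% CO2, then exposed to compounds in DMSO for 16 hrs. Viability was read in the same wells as intracellular ATP by luminescence, 30 min at room temperature after reagent addition.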

[4] = qHTS Assay for Identifying Gametocytocidal Compounds (AID 743244); note: potency is the fitted concentration of half-maximal effect;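 for max response: % is set by controls: 0 for no effect and ±100 for the full control effect; actives lower the fluorescent signal which means gametocytes are killed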; conditions: P. falciparum 3D7 stage III-V gametocytes, alamarBlue, 72 h; max response: active compounds read low
In short: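 Stage III-V P. falciparum 3D7 gametocytes, 20,000 per well, were exposed to compounds for 72 h at 37C, 5% CO2. AlamarBlue was then added for 24 h and viability was read as fluorescence at Ex 525/Em 598 nm.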

[5] = qHTS assay for cell viability of HEK293 cells (AID 743288); conditions: ATP luminescence (CellTiter-Glo), 18 h, active compounds read low; note: % is set by controls: 0 for no effect and ±100 for the full control effect; nearly all actives have a fitted effect of over 50% in size
In short: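 Readout is luciferase-coupled ATP content (CellTiter-Glo luminescence, 30 min room temperature) as a measure of metabolically competent cells. Parental HEK293 cells were plated 5 h or more before compound addition, then treated 18 h at 37 C.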

[6] = qHTS assay for cell viability of the p53RE-bla HCT-116 cell line (AID 743292); note: % is set by controls: 0 for no effect and ±100 for the full control effect; nearly all actives have a fitted effect of over 55% in size
In short: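 ATP-based luminescent viability (CellTiter-Glo, 30 min RT) after 16 h compound treatment at 37 C of p53RE-bla HCT-116 cells, seeded at 4,000 cells/well and rested 5 h before dosing.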

[7] = target: Nuclear receptor ROR-gamma (Homo sapiens) (UniProt P51449); test: qHTS assay for small molecule antagonists of the retinoid-related orphan receptor gamma (ROR-gamma) signaling pathway (AID 651802); note: nearly all actives have a fitted effect of over 60% in size; note: potency is the fitted concentration of half-maximal effect
Sequence of Nuclear receptor ROR-gamma (Homo sapiens) (P51449 whole entry, looked up): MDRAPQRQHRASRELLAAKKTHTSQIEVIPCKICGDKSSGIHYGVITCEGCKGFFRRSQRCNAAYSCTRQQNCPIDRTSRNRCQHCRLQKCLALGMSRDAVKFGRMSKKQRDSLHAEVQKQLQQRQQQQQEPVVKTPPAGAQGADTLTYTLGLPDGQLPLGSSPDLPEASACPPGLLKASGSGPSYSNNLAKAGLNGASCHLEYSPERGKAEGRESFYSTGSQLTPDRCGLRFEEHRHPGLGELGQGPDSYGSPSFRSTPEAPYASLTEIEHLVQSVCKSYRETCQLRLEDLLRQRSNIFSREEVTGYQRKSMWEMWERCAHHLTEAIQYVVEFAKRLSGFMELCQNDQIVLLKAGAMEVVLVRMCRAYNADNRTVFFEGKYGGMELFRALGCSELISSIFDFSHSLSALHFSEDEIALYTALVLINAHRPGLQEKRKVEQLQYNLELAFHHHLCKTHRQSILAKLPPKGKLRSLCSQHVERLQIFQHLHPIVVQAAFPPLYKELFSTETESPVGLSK
In short: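 Steps: cells dispensed; compound or DMSO transferred by pin tool; doxycycline added to induce the ROR response element-driven luciferase; plates held 16hr at 37C; ONE-Glo added and luminescence measured.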

[8] = qHTS for compounds that reverse cellular toxicity of Amyloid beta (A-beta) peptide in yeast: LOPAC Validation Assay (AID 720559);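 note: plate controls were DMSO for no effect and equimolar ferric chloride plus clioquinol rescue for full effect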
In short: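 Rescue of A-beta toxicity was scored as yeast growth by 600 nm absorbance after 48 hr at 30 C with compound. Normalization used DMSO (negative) and equimolar ferric chloride plus clioquinol (positive).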

[9] = qHTS for Activators of Parkin Expression: LOPAC Validation Assay (NLuc Reporter) (AID 720572;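 note: 0% = DMSO and 100% = positive control compound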)
In short: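 Cells harboring the Parkin-promoter coincidence reporter were treated for 24 h at seven concentrations. NLuc output was measured sequentially after the FLuc channel and scaled between DMSO and positive control values.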

[10] = target: T1, Hexokinase-4 (Homo sapiens) + Glucokinase regulatory protein (Homo sapiens) (UniProt P35557+Q14397); test: qHTS assay for inhibitors of recombinant human GCK-GKRP interaction: Diaphorase-coupled assay (AID 743205)
T1 sequence (P35557 whole entry, looked up): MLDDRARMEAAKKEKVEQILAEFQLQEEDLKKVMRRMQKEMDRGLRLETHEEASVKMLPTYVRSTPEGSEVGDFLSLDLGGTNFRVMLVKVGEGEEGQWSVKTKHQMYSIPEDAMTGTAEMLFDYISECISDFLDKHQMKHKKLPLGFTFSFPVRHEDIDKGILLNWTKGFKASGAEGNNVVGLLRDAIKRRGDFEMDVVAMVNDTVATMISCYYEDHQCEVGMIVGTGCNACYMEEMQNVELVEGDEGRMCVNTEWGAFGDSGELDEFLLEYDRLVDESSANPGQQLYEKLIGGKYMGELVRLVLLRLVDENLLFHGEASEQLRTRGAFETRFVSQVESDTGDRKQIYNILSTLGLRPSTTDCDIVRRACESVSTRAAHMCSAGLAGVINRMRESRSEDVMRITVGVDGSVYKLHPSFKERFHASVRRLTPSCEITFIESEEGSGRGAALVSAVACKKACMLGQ
T1 sequence (Q14397 whole entry, looked up): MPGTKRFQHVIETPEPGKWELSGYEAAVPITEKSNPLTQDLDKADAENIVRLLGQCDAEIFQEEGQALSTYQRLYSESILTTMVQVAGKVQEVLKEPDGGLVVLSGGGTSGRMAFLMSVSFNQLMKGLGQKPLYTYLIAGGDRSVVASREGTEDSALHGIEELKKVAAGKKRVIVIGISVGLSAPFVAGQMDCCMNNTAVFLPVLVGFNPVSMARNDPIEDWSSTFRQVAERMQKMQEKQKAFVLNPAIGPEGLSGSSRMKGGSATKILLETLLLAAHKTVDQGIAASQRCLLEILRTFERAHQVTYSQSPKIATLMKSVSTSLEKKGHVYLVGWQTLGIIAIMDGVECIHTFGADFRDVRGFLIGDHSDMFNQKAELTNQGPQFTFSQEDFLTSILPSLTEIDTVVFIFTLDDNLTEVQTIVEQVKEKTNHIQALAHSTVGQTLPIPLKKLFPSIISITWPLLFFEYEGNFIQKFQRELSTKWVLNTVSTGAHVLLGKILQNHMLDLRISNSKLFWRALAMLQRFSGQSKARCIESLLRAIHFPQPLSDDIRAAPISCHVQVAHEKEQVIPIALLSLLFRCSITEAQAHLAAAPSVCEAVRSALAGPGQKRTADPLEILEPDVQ
In short: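 A kinetic fluorescence read (Ex 525/Em 590 nm, every minute for 30 minutes) tracked resorufin from a G6PDH-diaphorase coupled GCK reaction. It contained 10 nM GST-GCK, 10 nM FLAG-GKRP, 5 mM glucose, 0.4 mM ATP in Hepes pH 7.6. Normalized to with/without-enzyme DMSO controls.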

[11] = target: T1, Hexokinase-4 (Homo sapiens) + Glucokinase regulatory protein (Homo sapiens); test: qHTS assay for inhibitors of recombinant human GCK-GKRP interaction: ADP-Glo assay (AID 743206);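 note: plate controls were DMSO plus enzyme for no effect and no enzyme for full effect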
In short: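 Pin-transferred compounds meet a 15 nM GST-GCK/15 nM FLAG-GKRP/2 uM S6P mix (dispense concentrations). ATP is then added to 0.4 mM final with 5 mM glucose, and the reaction runs 60 min at room temperature. ADP is quantified luminescently.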

[12] = target: T1, Hexokinase-4 (Homo sapiens) + Glucokinase regulatory protein (Homo sapiens); test: qHTS assay for inhibitors of recombinant human GCK-GKRP interaction: HTRF assay (AID 743207);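 note: 0% = DMSO with GCK present and -100% = DMSO wells lacking GCK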
In short: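 After 60 min equilibration at room temperature with anti-FLAG XL665 and anti-GST antibodies, FRET ratio (665/615 nm, excitation 320 nm) was read. Proteins: GST-GCK and FLAG-GKRP, each 5 nM, plus 2 uM S6P, pH 7.1 buffer; GCK-free wells define minimum signal.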

[13] = qHTS assay for small molecule antagonists of the retinoid-related orphan receptor gamma (ROR-gamma) signaling pathway - cell viability counter screen (AID 720652; active = well fitted curve in the direction sought with a large enough effect in the repeat runs; an effect the other way counts as inactive or inconclusive;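 note: compound exposure lasted 16 hr before ATP read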; note: potency is the fitted concentration of half-maximal effect)
In short: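 Steps: seed CHO cells bearing TET-inducible ROR and ROR response element-luciferase; rest 5 hr at 37 C; add compound, then doxycycline; incubate 16 hr; add CellTiter-Glo and read luminescence as ATP-based viability.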

[14] = target: Arylsulfatase A (Homo sapiens) (UniProt P15289); test: qHTS screen for enhancers of Arylsulfatase A (ASA1): LOPAC Validation Assay (AID 720538); conditions: outcome: dose series up to 57.5 µM
Sequence of Arylsulfatase A (Homo sapiens) (P15289 whole entry, looked up): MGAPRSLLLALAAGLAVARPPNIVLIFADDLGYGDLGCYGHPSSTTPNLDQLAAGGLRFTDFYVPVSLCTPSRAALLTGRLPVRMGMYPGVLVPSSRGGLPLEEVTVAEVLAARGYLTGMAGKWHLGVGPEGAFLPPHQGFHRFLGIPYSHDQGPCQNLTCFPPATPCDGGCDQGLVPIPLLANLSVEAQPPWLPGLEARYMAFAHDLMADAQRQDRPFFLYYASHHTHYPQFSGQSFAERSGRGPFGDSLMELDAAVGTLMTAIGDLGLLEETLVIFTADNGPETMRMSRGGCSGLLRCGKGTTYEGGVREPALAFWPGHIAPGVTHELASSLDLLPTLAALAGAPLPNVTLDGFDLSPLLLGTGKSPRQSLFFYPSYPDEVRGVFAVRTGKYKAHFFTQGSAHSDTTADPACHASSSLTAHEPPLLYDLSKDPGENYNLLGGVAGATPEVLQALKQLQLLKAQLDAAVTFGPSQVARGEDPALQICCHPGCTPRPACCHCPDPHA
In short: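 Enhancer assay in patient-derived MLD fibroblasts carrying ASA-I179S: 48 h compound exposure at 37 C, then 14 h room-temperature pNCS turnover (0.5 mM final) in lysis buffer. Read by fluorescence at 525/598 nm after NaOH stop.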

Cc1cc(=O)n(-c2ccccc2)n1C
inactive: activation [1] -0.814% | max response [2] 0.347% | max response [3] -4.23% | max response [4] 18.5% | max response [5] -2.36% | outcome [6]

C[C@]12CC[C@@H]3c4ccc(O)cc4CC[C@H]3[C@@H]1CC[C@@H]2O
inactive: activation [1] 1.98% | max response [2] 0.86% | outcome [8] | outcome [9] | max response [3] -2.14% | outcome [10] | outcome [11] | outcome [12] | max response [4] 23.5% and 41.3% | max response [5] -9.32% | outcome [6]
active: Potency [7] 33.5 µM

O=C1OC(c2ccc(O)cc2)(c2ccc(O)cc2)c2ccccc21
inactive: max response [2] -2.04% and -2.85% | Potency [13] | max response [3] 4.44% and -20.6% | max response [4] 7.07% | max response [5] -1.91% and -6.06% | outcome [6]
active: Potency [7] 66.8 µM

CC1(C)CCC(NC(=O)[C@@H](N)CCC(=O)O)CC1
inactive: outcome [14] | outcome [8] | outcome [9] | outcome [10] | outcome [11] | outcome [12] | max response [4] -7.5% and 17.9%

Oc1c(Cl)cc(Cl)cc1Sc1cc(Cl)cc(Cl)c1O
inactive: activation [1] 4.24% and -3.25% | Potency [13] | max response [4] 20.1% | outcome [6]
active: Potency [2] 28.2 µM and 25.1 µM | Potency [7] 4.73 µM

CC(=O)Oc1ccc(C(c2ccc(OC(C)=O)cc2)c2ccccn2)cc1
inactive: activation [1] 0.887% | max response [2] -4.57% | Potency [7] | Potency [13] | max response [3] 4.78% | max response [4] 7.87% | max response [5] -9.96%

Oc1c(I)cc(Cl)c2cccnc12
inactive: max response [2] 1.34% | max response [3] -8.01%
active: Potency [1] 44.7 µM | Potency [7] 23.7 µM | Potency [4] 7.94 µM

CC(C)(Oc1ccc(Cl)cc1)C(=O)O
inactive: activation [1] -2.05% | max response [2] 8.18% | max response [3] 10.5% | max response [4] 6.9% | max response [5] -4.41% | outcome [6]

COC1=CC(=O)C[C@@H](C)[C@]12Oc1c(Cl)c(OC)cc(OC)c1C2=O
inactive: activation [1] 0.113% | max response [2] 2.03% | Potency [13] | max response [3] 2.34% | max response [4] 1.7% | max response [5] -14.5% | outcome [6]

Oc1ccc(O)cc1
active: Potency [7] 10.6 µM
inactive: max response [2] -2.94% | outcome [14] | outcome [8] | outcome [9] | max response [3] -23.3% | outcome [10] | outcome [11] | outcome [12] | max response [5] -28.2%

CC(C)(C)CC(C)(C)c1ccc(OCCOCC[N+](C)(C)Cc2ccccc2)cc1
inactive: activation [1] 2.85% and 2.84% | max response [2] -0.283% and 4.47% | Potency [13]
active: Potency [4] 8.91 µM

O=C1CCC(c2ccc(-n3ccnc3)cc2)=NN1
inactive: outcome [14] | outcome [8] | outcome [9] | outcome [10] | outcome [11] | outcome [12] | max response [4] -0.884% and -6.59%

CN1C2CCC1CC(OC(=O)c1c[nH]c3ccccc13)C2 (stereo not drawn)
inactive: outcome [14] | outcome [8] | outcome [9] | outcome [10] | outcome [11] | outcome [12] | max response [4] 9.76%

CC(O)C(=O)O (stereo not drawn)
inactive: activation [1] -0.164% | max response [2] -0.871% | Potency [7] | Potency [13] | max response [3] -3.07% | max response [4] -6.68% | max response [5] 1.72% | outcome [6]

CC(O)(P(=O)(O)O)P(=O)(O)O
inactive: activation [1] 0.149% | max response [2] 0.583% | max response [3] -6.37% | max response [4] -10.1% | max response [5] -5.92% | outcome [6]

O=c1ccc2ccccc2o1
inactive: activation [1] -0.0038% and -0.214% and 9.96% | max response [2] -5.67% and -0.649% and -3.56% | Potency [7] | Potency [13] | max response [3] 0.83% and -14.1% and -0.794% | max response [4] 15.4% | max response [5] 8.9% and -9.16% and -5.08% | outcome [6]

COc1cccc2c1C(=O)c1c(O)c3c(c(O)c1C2=O)C[C@@](O)(C(C)=O)C[C@@H]3O[C@H]1C[C@H](N)[C@H](O)[C@H](C)O1
active: Potency [7] 18.8 µM | Potency [13] 13.3 µM | Potency [4] 6.31 µM
inactive: max response [2] -9.3% | outcome [6]
